Growth data for eight compounds are collected here from PubChem BioAssay (NCI).

This is part of a sample that, as a whole, favours compounds with a hit. Of some 83,000 tested, about 20% had one in any assay.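 A percent growth of 40 corresponds to 60% growth inhibition; 0 means no net growth; -100 means all cells died. Active threshold: below 10.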 Values without a mark were called inactive. Activity calls are given as the source filed them.

Holding throughout (assay): NCI-60 one-dose screen, 48 h (100 = growth as untreated, 0 = no growth, -100 = all killed)
Conditions in all cases: 10 µM unless noted

The subject of assay [1] is SK-MEL-2 melanoma.
Assay [2] relates to EKVX NSCLC.
The test system of assay [3] is SN12C renal.
Assay [4] relates to UO-31 renal.
For assay [5], the system named is ACHN renal.
Assay [6] concerns CCRF-CEM leukemia.
Assay [7] has as its system MOLT-4 leukemia.
Assay [8] has as its system SR leukemia.
The test system of assay [9] is RPMI-8226 leukemia.
The test system of assay [10] is OVCAR-8 ovarian.
The subject of assay [11] is OVCAR-5 ovarian.
In assay [12] the test system is OVCAR-4 ovarian.
The test system of assay [13] is SK-OV-3 ovarian.
Assay [14] concerns IGROV1 ovarian.
The subject of assay [15] is OVCAR-3 ovarian.
For assay [16], the system named is HS 578T breast.
The subject of assay [17] is NCI/ADR-RES ovarian.
Assay [18] has as its system A498 renal.

Take `O=C(Nc1ccccc1Cl)c1c[nH]c(=O)c(-c2ccc(N3CCCOC4(CC4)C3)cc2)c1`: the growth in assay [1] was 70.1%; in assay [2], 37.6%; in assay [3], 74.9%; in assay [4], 65.7%; in [5], 72.2%; in assay [6] it was 48.3%. Further, the growth in assay [7] was 48.1%; in [8] it was 39.6%; in assay [9] it was 21.2%; in assay [10], 58.3%; in assay [11], 87%; in assay [12] it was 44.3%. Moreover, the growth was 74.6% in assay [13]; 85.7% in assay [14]; 64.5% in [15]; 87.3% in assay [16]; 60.6% in [17].

With `COc1cc2ncn3c(=O)c4c5c(sc4nc3c2cc1OC)CCCCC5`, the growth in assay [1] was 113%; in assay [2] it was 87.9%; in [3], 105%; in [4], 92.5%; in assay [5] it was 94%; in assay [18], 90.9%. In addition, the growth was 103% in [6]; 106% in assay [7]; 97.9% in assay [8]; 103% in assay [9]; 102% in assay [10]; 98.6% in [11]. Further, the growth was 101% in assay [12]; 99.6% in assay [13]; 79.3% in assay [14]; 98.4% in assay [15]; 99.7% in assay [16]; 92.4% in assay [17].

Regarding `Nc1ncc(-c2ccc3ncnc(Nc4ccc(F)c(Cl)c4)c3c2)cn1`, the growth in [1] was 95%; in assay [2], 40.8%; in assay [3], 37.4%; in [4], 12%; in assay [5], -74.2% (active); in assay [18], 23%. Further, the growth in assay [6] was 61.4%; in assay [7], 80.4%; in assay [8], -35.1% (active); in assay [9], 50%; in [10] it was 61.3%; in [11], 80.3%. The growth was -17.3% (active) in assay [12]; 65.7% in assay [13]; 1.68% (active) in assay [14]; -57.4% (active) in assay [15]; 34.6% in [16]; 59.4% in [17].

With `COc1cc(NC(C)CCCN2C(=O)c3ccccc3C2=O)c2nc(C)ccc2c1OC` (configuration not stated), the growth in assay [1] is 96.8%; in assay [2] it was 96.3%; in assay [3], 92.1%; in [4], 98.1%; in [5], 99.5%; in [18], 97.5%. Also, the growth was -56.3% (active) in assay [6]; 73.6% in assay [7]; 36.7% in assay [8]; 70.1% in assay [9]; 88.2% in [10]; 100% in assay [11]. The growth in assay [12] was 69.4%; in [13], 106%; in [14] it was 129%; in assay [16] it was 113%; in [17], 83.3%.

Take `Cc1ccc(=O)n(-c2ccc(Br)cc2F)c1`: the growth in [1] is 116%; in assay [2], 99.5%; in assay [3], 107%; in assay [4], 90.7%; in [5], 94.6%; in [18] it was 84%. The growth in [6] was 99.9%; in [7], 108%; in [8], 108%; in assay [9], 101%; in [10] it was 99%; in assay [11], 105%. For the same compound, the growth in [12] was 97.3%; in assay [13] it was 90.4%; in assay [14] it was 97.6%; in assay [15] it was 109%; in [16], 100%; in [17] it was 104%.

Turning to `CCCCC(=O)Nc1nc2ccc(SCCC)cc2s1`, the growth was 50.1% in assay [1]; 59.7% in assay [2]; 50.1% in assay [3]; 37.5% in assay [4]; 75.1% in [5]; 9.34% (active) in assay [18]. The growth is 44% in assay [6]; 29.8% in assay [7]; 6.63% (active) in assay [8]; 15.7% in assay [9]; 56.7% in [10]; 69% in assay [11]. For the same compound, the growth in [12] is 81.1%; in assay [13], 66%; in assay [14], 54.2%; in assay [15], 22.8%; in [16], 48.9%; in assay [17], 13%.

Regarding `NS(=O)(=O)c1ccc(CCN2C(=O)/C(=C\c3ccc(Cl)cc3)C=C2c2ccc(Oc3ccccc3)cc2)cc1`, the growth in assay [1] was 73%; in assay [2], 60.1%; in assay [3], 78.2%; in assay [4] it was 65.8%; in assay [5], 72.3%; in [18] it was 80.8%. Further, the growth is 81.4% in assay [6]; 48.2% in [7]; 45.9% in assay [8]; 60.4% in assay [9]; 71.4% in assay [10]; 76.7% in assay [11]. Moreover, the growth in assay [12] is 87.5%; in assay [13], 93%; in assay [14] it was 78.8%; in assay [15], 81.3%; in [16], 98.8%; in [17] it was 78.3%.

For `COC(=O)c1ccc2c(c1)Oc1ccc(Cl)cc1-c1cc(C)nn1-2`, the growth in assay [1] is 100%; in [2], 66.9%; in assay [3], 51.8%; in assay [4] it was 82.2%; in [5] it was 22.6%; in assay [18], 62.7%. Besides, the growth in assay [6] was 78.8%; in assay [7], 99.9%; in assay [8] it was 69.9%; in assay [9] it was 74.9%; in assay [10], 72.8%; in assay [11] it was 91.2%. Moreover, the growth in assay [12] was -6.66% (active); in assay [13] it was 53.5%; in assay [14], 61.8%; in assay [15], 39%; in assay [16], 55.1%; in [17] it was 73.4%.
